# Data: ChEMBL document CHEMBL3988442, “University of Dundee, Small-Polar-MMV Screening Library” (2021)
# For some of these results: Entries with a potency or affinity are not part of this list.
# Columns and labels:
# [1] = target: T1, Methionyl-tRNA synthetase, putative (Leishmania donovani (strain BPK282A1)) (UniProt E9BF75); assay: Leishmania donovani Methionine tRNA synthetase (LdMetRS):v7. Dose response assay; format: functional; design: conc 80 nM, time 150 minutes
# T1 sequence (whole entry): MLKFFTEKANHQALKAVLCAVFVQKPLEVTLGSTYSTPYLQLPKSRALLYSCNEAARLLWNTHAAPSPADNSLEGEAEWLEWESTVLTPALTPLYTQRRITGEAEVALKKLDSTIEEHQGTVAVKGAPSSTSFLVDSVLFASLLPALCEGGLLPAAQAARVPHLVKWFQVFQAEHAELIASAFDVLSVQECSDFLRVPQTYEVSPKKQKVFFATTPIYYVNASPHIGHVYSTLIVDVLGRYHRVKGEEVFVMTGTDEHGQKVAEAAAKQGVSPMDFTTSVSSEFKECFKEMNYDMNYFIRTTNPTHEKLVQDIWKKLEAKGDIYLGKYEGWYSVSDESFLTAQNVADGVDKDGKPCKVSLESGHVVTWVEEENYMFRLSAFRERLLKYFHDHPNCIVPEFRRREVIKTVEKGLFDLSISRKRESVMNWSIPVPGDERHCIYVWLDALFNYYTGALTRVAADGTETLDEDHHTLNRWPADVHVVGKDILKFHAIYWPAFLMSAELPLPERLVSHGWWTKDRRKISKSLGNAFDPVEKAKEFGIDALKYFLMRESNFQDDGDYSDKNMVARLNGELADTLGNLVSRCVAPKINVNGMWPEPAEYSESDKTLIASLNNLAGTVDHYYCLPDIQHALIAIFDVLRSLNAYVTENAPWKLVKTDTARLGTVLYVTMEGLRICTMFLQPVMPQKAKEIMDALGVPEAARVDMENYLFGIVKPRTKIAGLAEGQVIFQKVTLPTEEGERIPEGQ
# [2] = target: Protein translocase subunit SecA (Escherichia coli (strain K12)) (UniProt P10408); assay: Assay to Identify E. coli SecA ATPase Inhibitors; format: functional; design: scale not given: direction of the effect not stated beside the values; details: 30 µM
# [3] = target: T2, Ubiquitin-activating enzyme e1, putative (Leishmania donovani (strain BPK282A1)) (UniProt E9BSI1); assay: Leishmania donovani Ubiquitin Activating Enzyme (LdE1); format: functional; design: scale not given: direction of the effect not stated beside the values; details: 30 µM
# T2 sequence (whole entry): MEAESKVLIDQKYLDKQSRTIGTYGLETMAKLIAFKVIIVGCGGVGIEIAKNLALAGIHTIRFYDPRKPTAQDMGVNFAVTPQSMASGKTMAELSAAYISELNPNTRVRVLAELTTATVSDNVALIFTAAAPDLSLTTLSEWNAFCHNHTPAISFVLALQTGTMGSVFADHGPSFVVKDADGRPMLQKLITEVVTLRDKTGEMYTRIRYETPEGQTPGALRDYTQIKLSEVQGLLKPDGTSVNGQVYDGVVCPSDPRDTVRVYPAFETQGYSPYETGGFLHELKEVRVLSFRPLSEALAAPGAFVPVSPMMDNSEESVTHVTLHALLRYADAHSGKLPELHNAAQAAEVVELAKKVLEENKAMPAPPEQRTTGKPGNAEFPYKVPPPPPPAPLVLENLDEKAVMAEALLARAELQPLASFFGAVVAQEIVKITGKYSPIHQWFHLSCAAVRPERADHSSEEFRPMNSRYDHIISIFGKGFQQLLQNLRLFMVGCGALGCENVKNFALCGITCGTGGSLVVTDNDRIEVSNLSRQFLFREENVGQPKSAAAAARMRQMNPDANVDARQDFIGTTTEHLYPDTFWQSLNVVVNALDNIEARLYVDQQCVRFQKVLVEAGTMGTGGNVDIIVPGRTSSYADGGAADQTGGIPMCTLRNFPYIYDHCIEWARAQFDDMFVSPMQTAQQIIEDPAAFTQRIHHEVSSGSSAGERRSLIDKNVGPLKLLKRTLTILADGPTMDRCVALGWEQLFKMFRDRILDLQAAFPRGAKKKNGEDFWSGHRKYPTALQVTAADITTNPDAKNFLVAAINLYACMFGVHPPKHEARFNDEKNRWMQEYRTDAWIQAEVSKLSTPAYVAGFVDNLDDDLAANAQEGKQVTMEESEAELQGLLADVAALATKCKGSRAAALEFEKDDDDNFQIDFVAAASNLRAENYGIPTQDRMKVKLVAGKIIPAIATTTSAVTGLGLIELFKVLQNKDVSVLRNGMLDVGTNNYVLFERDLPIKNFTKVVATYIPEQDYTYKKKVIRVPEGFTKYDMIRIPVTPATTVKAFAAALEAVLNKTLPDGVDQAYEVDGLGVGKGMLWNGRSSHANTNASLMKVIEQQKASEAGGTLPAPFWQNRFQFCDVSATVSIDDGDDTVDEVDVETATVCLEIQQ
# [4] = target: AMP-activated protein kinase, AMPK (Homo sapiens) (UniProt P54646+O43741+P54619+Q9UGJ0+Q9Y478+Q13131+Q9UGI9); assay: AMP-dependent Kinase enzyme assay. An in vitro enzyme assay that detects ADP turnover that is directly proportional to AMPK activity. This uses naive AMPK that is activated during the assay with MK-8722; format: functional; design: scale not given: direction of the effect not stated beside the values; details: 30 µM
# [5] = target: Sialic acid-binding Ig-like lectin 9 (Homo sapiens) (UniProt Q9Y336); assay: Hs-Siglec9 ALPHAscreen SOP 20170721; design: scale not given: direction of the effect not stated beside the values; details: 10 µM
# Trypanosoma cruzi = assay: Trypanosoma cruzi phosphomannomutase and mannose-1-phosphate guanylyltransferase assay; format: functional; design: scale not given: direction of the effect not stated beside the values; details: 10 µM
# [6] = target: T3, Arginase-2, mitochondrial (Homo sapiens) (UniProt P78540); assay: in vitro enzyme assay to detect the production of urea directly proportional to the activity of Arginase II; format: functional; design: scale not given: in the data most compounds retested in dose-response had high values; details: 33.3 µM
# T3 sequence (whole entry): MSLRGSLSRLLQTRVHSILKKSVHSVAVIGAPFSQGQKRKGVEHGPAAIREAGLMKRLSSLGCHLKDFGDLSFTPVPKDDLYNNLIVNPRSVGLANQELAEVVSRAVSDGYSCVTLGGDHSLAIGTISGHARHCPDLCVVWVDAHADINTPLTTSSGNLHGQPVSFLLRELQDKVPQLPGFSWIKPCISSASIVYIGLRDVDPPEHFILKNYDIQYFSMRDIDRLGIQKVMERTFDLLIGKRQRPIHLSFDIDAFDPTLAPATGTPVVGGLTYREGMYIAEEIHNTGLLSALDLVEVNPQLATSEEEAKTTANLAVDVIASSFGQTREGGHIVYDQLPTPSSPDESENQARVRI
# [7] = target: T4, Proteasome subunit beta (Trypanosoma cruzi) (UniProt O96673); assay: Trypanosoma cruzi proteasome chymotrypsin-like activity (TcProtChymo) assay.; format: functional; design: scale not given: in the data most compounds retested in dose-response had high values; details: 9.37 µM
# T4 sequence (whole entry): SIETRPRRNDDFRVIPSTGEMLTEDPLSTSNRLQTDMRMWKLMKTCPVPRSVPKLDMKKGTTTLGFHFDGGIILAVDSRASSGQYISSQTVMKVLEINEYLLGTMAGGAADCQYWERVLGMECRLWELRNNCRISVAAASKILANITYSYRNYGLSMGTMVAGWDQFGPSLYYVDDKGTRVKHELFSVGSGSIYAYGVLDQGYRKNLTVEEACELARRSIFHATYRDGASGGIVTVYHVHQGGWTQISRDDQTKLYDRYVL
# Homo sapiens = species: Homo sapiens; assay: To identify inhibition of the IFN signalling (Jak-Stat) pathway via expression of an eGFP reporter gene under the control of an IFN-stimulated response element (ISRE) containing MxA promoter.; format: functional; design: scale not given: direction of the effect not stated beside the values; details: 30 µM
# [8] = target: T5, Tyrosyl-tRNA synthetase, putative (Trypanosoma cruzi (strain CL Brener)) (UniProt Q4DSP6); assay: Trypanosoma cruzi tyrosyl tRNA synthetase (TcYRS) _High Tyrosine SOP; format: functional; design: scale not given: in the data most compounds retested in dose-response had high values; details: 30 µM
# T5 sequence (whole entry): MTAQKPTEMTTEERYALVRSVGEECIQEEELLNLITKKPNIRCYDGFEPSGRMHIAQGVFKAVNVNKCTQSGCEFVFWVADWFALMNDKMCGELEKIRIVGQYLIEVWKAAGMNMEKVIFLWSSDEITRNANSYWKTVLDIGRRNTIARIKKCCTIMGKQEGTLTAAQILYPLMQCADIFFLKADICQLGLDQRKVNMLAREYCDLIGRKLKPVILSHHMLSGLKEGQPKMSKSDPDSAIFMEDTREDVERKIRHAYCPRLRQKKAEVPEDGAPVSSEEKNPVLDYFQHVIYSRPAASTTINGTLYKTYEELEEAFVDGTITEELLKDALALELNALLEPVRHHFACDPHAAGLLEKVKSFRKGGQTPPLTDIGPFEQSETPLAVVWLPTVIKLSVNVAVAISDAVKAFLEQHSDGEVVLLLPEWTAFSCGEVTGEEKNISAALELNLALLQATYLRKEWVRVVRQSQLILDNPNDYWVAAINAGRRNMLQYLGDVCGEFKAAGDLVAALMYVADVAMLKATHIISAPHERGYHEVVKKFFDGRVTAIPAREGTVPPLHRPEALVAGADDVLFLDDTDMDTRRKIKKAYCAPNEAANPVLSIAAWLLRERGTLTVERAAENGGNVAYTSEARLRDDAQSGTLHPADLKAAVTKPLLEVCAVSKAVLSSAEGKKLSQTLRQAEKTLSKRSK
# [9] = target: T5, Tyrosyl-tRNA synthetase, putative (Trypanosoma cruzi (strain CL Brener)); assay: Trypanosoma cruzi tyrosyl tRNA synthetase (TcYRS) SOP; format: functional; design: scale not given: direction of the effect not stated beside the values; details: 30 µM
# [10] = target: Chromo domain-containing protein 1 (Saccharomyces cerevisiae (strain ATCC 204508 / S288c) (Baker's yeast)) (UniProt P32657); assay: ScCHD-1 Enzyme Inhibition Assay; format: functional; design: scale not given: in the data most compounds retested in dose-response had high values; details: 30 µM
# Sequence of Chromo domain-containing protein 1 (Saccharomyces cerevisiae (strain ATCC 204508 / S288c) (Baker's yeast)) (P32657 whole entry, the tested form may be a part): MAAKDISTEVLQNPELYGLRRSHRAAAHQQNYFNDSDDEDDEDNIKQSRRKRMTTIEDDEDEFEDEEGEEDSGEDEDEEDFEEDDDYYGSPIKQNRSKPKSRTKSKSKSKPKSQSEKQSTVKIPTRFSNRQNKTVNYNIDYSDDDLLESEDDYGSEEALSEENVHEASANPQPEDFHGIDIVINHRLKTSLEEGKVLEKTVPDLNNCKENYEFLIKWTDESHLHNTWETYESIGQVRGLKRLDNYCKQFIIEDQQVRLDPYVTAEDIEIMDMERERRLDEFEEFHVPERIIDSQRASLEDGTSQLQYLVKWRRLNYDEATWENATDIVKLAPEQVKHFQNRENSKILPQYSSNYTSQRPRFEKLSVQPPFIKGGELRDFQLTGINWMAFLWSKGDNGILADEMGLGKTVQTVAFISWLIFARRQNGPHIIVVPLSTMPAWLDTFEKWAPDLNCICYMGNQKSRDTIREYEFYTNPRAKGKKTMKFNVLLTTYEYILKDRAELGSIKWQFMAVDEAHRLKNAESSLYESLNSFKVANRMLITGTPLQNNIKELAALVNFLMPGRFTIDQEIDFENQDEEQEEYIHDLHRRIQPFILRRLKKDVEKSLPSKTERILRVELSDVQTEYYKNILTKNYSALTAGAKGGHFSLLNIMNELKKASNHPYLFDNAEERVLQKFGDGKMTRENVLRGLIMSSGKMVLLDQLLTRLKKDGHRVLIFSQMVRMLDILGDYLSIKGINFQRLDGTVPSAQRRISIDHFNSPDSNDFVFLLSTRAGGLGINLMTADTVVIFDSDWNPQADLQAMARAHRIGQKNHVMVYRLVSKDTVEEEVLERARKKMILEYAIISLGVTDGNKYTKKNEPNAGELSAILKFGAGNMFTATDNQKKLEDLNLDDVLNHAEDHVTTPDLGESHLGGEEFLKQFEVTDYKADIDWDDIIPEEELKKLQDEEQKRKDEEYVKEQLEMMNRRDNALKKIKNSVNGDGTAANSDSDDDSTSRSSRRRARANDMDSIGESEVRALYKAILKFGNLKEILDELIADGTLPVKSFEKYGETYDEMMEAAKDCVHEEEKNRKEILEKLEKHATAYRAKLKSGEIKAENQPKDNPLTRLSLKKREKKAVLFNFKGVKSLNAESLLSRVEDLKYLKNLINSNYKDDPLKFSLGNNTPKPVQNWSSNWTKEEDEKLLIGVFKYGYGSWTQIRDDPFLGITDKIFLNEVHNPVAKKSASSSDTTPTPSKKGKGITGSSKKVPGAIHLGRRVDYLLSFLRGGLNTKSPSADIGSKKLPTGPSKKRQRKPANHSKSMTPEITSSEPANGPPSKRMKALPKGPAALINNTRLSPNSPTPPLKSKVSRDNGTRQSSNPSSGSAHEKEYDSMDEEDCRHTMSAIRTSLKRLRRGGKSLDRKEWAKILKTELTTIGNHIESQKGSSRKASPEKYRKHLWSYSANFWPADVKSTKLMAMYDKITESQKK
# Sequence of Protein translocase subunit SecA (Escherichia coli (strain K12)) (P10408 whole entry): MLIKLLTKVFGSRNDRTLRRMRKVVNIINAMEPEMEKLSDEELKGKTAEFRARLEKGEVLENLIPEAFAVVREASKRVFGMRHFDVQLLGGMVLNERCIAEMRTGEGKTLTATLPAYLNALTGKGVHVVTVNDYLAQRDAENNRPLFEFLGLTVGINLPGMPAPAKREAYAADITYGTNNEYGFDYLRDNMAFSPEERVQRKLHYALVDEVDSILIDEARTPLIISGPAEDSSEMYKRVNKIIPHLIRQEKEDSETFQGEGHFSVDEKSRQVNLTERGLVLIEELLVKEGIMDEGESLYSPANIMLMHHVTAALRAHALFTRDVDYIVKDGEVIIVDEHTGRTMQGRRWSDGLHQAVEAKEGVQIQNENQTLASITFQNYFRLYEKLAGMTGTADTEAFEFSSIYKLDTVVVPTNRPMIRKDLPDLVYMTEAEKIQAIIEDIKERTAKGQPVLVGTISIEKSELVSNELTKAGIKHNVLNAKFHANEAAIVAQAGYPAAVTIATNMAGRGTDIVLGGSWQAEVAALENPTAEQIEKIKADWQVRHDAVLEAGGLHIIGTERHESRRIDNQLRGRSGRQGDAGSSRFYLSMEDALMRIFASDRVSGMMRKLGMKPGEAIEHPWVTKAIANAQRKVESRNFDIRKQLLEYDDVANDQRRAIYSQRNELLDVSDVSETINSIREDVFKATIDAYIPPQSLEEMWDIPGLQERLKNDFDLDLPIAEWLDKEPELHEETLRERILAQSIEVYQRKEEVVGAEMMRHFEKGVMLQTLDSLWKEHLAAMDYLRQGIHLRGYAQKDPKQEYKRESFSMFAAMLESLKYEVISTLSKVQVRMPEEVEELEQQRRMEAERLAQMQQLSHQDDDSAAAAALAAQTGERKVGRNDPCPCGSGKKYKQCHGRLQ
# Sequence of Sialic acid-binding Ig-like lectin 9 (Homo sapiens) (Q9Y336 whole entry): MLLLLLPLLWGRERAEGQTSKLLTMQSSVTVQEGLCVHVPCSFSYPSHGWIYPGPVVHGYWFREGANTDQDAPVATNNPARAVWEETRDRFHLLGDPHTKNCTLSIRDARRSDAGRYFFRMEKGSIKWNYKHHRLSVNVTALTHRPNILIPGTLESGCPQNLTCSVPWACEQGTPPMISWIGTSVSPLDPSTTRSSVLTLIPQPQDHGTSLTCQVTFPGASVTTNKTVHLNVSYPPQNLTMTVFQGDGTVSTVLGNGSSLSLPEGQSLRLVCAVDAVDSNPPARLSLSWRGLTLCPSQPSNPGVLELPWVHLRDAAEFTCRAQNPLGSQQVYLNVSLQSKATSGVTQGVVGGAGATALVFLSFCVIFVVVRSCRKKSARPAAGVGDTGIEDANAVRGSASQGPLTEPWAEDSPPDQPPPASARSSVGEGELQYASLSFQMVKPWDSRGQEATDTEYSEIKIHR
smiles,measurement,setting,value
Cn1cc(CN2CCC(F)(F)C3(CCN(c4cnccn4)C3)C2)cn1 (configuration not stated),PXC50,[1]; MAX_EFFECT 6.650831354,< 4
same,PXC50,[1]; MAX_EFFECT 15.31690141,< 4
same,Percent Effect,[2],-4.19%
same,Percent Effect,[3],2.7%
same,Percent Effect,[4],6.66%
same,Percent Effect,[5],-1.14%
same,Percent Effect,Trypanosoma cruzi,0%
same,Percent Effect,[6],4.17%
same,Percent Effect,[7],-3.47%
same,Percent Effect,Homo sapiens,5.63%
same,Percent Effect,[8],8.91%
same,Percent Effect,[9],8.54%
same,Percent Effect,[10],-4.16%
O=C(c1cc(=O)n(-c2ccccc2)[nH]1)N1CCCC(c2ccn[nH]2)C1 (configuration not stated),PXC50,"[1]; BOTTOM 0.320076031, HILLSLOPE 1.262872317, MAX_EFFECT 68.45753899, TOP 100.0",4.26
same,PXC50,"[1]; BOTTOM -1.400745031, HILLSLOPE 1.149427593, MAX_EFFECT 63.75838926, TOP 91.13261067",4.31
same,PXC50,"[1]; BOTTOM -5.915072335, HILLSLOPE 1.793815397, MAX_EFFECT 65.97222222, TOP 99.62132459",4.18
same,Percent Effect,[4],-16.1%
CN(CC1CC1)c1ccc2ccc(C(=O)NCCc3ccccc3)cn12,PXC50,"[1]; BOTTOM 0.351029795, HILLSLOPE 1.115089004, MAX_EFFECT 62.13151927, TOP 107.5835515",4.12
same,PXC50,"[1]; BOTTOM 1.92078188, HILLSLOPE 1.430695014, MAX_EFFECT 75.69444444, TOP 86.56449287",4.61
same,PXC50,"[1]; BOTTOM 2.657056439, HILLSLOPE 1.351512964, MAX_EFFECT 68.11091854, TOP 100.0",4.19
same,PXC50,"[1]; BOTTOM -1.049582542, HILLSLOPE 1.242411624, MAX_EFFECT 75.16778523, TOP 98.82108854",4.43
same,PXC50,[1]; MAX_EFFECT 50.8411215,< 4
